Records with an inconclusive call do not appear. Unmarked numbers belong to inactive results. Activity calls are given as the source filed them. The call rests on the fitted dose curve; in most records, active means well fitted curve in the direction sought with a large enough effect; inconclusive means small, poorly fitted or top-dose-only effect, or another doubt; inactive means no such curve, though single readings can be large; an effect the other way counts as inactive or inconclusive.
Experiments:
[1] = qHTS of pediatric cancer cell lines to identify multiple opportunities for drug repurposing: Primary screen for TC32 cells (AID 1347089); further: nearly all actives have a fitted effect of over 60% in size; further: potency means the concentration at half of the fitted maximal effect
In short: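 qHTS, TC32, 48 h drug treatment, CellTiter-Glo luminescence as a proxy for metabolically active cells; primary top concentration 46 µM (MIPE 11-pt, NPC 8-pt); confirmatory 11-pt.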

[2] = qHTS of pediatric cancer cell lines to identify multiple opportunities for drug repurposing: Primary screen for SJ-GBM2 cells (AID 1347091); further: potency means the concentration at half of the fitted maximal effect
In short: (§1)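 Viability measured as metabolically active cells via CellTiter-Glo luminescence following 48 hours of compound exposure, 11-point dilutions in confirmatory testing. 500-1,000 cells/well plated 5 hours before dosing; controls were DMSO and 2.3 µM bortezomib.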

[3] = qHTS of pediatric cancer cell lines to identify multiple opportunities for drug repurposing: Primary screen for SK-N-MC cells (AID 1347093); further: potency means the concentration at half of the fitted maximal effect
In short: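 Metabolically active cells were quantified by ATP-dependent luminescence (CellTiter-Glo, 15 min at room temperature) following 48 h treatment. Cells had been plated at 500-1,000 per well and settled for 5 h beforehand.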

[4] = qHTS of pediatric cancer cell lines to identify multiple opportunities for drug repurposing: Primary screen for NB-EBc1 cells (AID 1347095); further: potency means the concentration at half of the fitted maximal effect
In short: (§2)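 Viability was measured as metabolically active cells after 48 hours of treatment, read by CellTiter-Glo luminescence. Compounds were tested at multiple final concentrations, giving concentration-response curves.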

[5] = qHTS of pediatric cancer cell lines to identify multiple opportunities for drug repurposing: Primary screen for U-2 OS cells (AID 1347096); further: nearly all actives have a fitted effect of over 50% in size; further: potency means the concentration at half of the fitted maximal effect
In short: (§3)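 Viability after 48 h compound treatment at 37C, 500-1,000 cells/well, read as ATP luminescence with CellTiter-Glo. Primary screens used 11-point (MIPE, 0.78 nM-46 µM) or 8-point (NPC, 0.59 nM-46 µM) final concentrations; follow-up screens used 11-point dilutions.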

[6] = qHTS of pediatric cancer cell lines to identify multiple opportunities for drug repurposing: Primary screen for Saos-2 cells (AID 1347097); further: nearly all actives have a fitted effect of over 40% in size; further: potency means the concentration at half of the fitted maximal effect
In short: as §2

[7] = qHTS of pediatric cancer cell lines to identify multiple opportunities for drug repurposing: Primary screen for LAN-5 cells (AID 1347100); further: potency means the concentration at half of the fitted maximal effect
In short: as §3

[8] = qHTS of pediatric cancer cell lines to identify multiple opportunities for drug repurposing: Primary screen for OHS-50 cells (AID 1347103); further: nearly all actives have a fitted effect of over 40% in size; further: potency means the concentration at half of the fitted maximal effect
In short: (§4)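 Cells (500-1,000/well) rested 5 h, then received compounds for 48 h; metabolically active cells were measured by CellTiter-Glo luminescence. Final concentrations spanned up to 46 µM (MIPE, 11-point) or 0.59 nM-46 µM (NPC, 8-point) in primary screens, 11-point in follow-ups.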

[9] = qHTS of pediatric cancer cell lines to identify multiple opportunities for drug repurposing: Primary screen for BT-37 cells (AID 1347094); further: potency means the concentration at half of the fitted maximal effect
In short: as §2

[10] = qHTS of pediatric cancer cell lines to identify multiple opportunities for drug repurposing: Primary screen for A673 cells (AID 1347092); further: nearly all actives have a fitted effect of over 45% in size; further: potency means the concentration at half of the fitted maximal effect
In short: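 Luminescence from CellTiter-Glo, taken after 15 min at room temperature, served as the proxy for metabolically active cells following 48 h treatment. Both potency and efficacy were taken from curves fitted to the titration data.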

[11] = qHTS of pediatric cancer cell lines to identify multiple opportunities for drug repurposing: Primary screen for SK-N-SH cells (AID 1347098); further: nearly all actives have a fitted effect of over 65% in size; further: potency means the concentration at half of the fitted maximal effect
In short: as §4

[12] = qHTS of pediatric cancer cell lines to identify multiple opportunities for drug repurposing: Primary screen for BT-12 cells (AID 1347101); further: nearly all actives have a fitted effect of over 25% in size; further: potency means the concentration at half of the fitted maximal effect
In short: as §4

[13] = qHTS of pediatric cancer cell lines to identify multiple opportunities for drug repurposing: Primary screen for Rh18 cells (AID 1347102); further: nearly all actives have a fitted effect of over 65% in size; further: potency means the concentration at half of the fitted maximal effect
In short: as §3

[14] = qHTS of pediatric cancer cell lines to identify multiple opportunities for drug repurposing: Primary screen for NB1643 cells (AID 1347099); further: nearly all actives have a fitted effect of over 50% in size
In short: as §2

[15] = qHTS of pediatric cancer cell lines to identify multiple opportunities for drug repurposing: Primary screen for RD cells (AID 1347104); further: nearly all actives have a fitted effect of over 55% in size; further: potency means the concentration at half of the fitted maximal effect
In short: as §2

[16] = qHTS of pediatric cancer cell lines to identify multiple opportunities for drug repurposing: Primary screen for DAOY cells (AID 1347090); further: potency means the concentration at half of the fitted maximal effect; nearly all actives have a fitted effect of over 55% in size
In short: as §1

In the case of Cc1ccccc1C(=O)Nc1ccc(C(=O)N2CCCC(N(C)C)c3ccccc32)cc1 (configuration not stated), the Potency [1] is reported as “inactive”, the Potency [2] is reported as 9.44 µM (active) and the Potency [3] is reported as 6.68 µM (active). For the same molecule, the Potency [4] was 2.99 µM (active), the Potency [5] was “inactive” and the Potency [6] was 6.68 µM (active). For the same molecule, the Potency [7] was 18.8 µM (active) and the Potency [8] was 21.9 µM (active).
For O=C(CCN1CCC(c2ccccc2)C1)c1ccc2c(c1)OCCO2 (configuration not stated), the Potency [1] was “inactive”, the Potency [2] was “inactive” and the Potency [9] was “inactive”. The Potency [4] was 23.7 µM (active), the Potency [5] was “inactive” and the Potency [6] was 23.7 µM (active).
With CC(C)n1nc(-c2cc3cc(O)ccc3[nH]2)c2c(N)ncnc21 the Potency [1] was 2.1 µM (active), the Potency [2] was 0.596 µM (active) and the Potency [10] was 10.6 µM (active). For the same molecule, the Potency [3] was 0.299 µM (active), the Potency [9] was 1.1 µM (active) and the Potency [4] was 0.944 µM (active). For the same molecule, the Potency [5] was 13.3 µM (active), the Potency [6] was 4.22 µM (active) and the Potency [11] was 12.2 µM (active). The Potency [7] was 8.41 µM (active), the Potency [12] was 1.23 µM (active) and the Potency [13] was 6.68 µM (active). The Potency [8] was 0.437 µM (active).
For CCOC(=O)n1ccn(C)c1=S, the Potency [1] was “inactive”, the Potency [2] was “inactive” and the Potency [10] was “inactive”. For the same molecule, the Potency [9] was “inactive”, the Potency [4] was “inactive” and the Potency [5] was “inactive”. The Potency [6] was “inactive”, the Potency [11] was “inactive” and the Potency [14] was “inactive”. For the same molecule, the Potency [7] was “inactive”, the Potency [12] was “inactive” and the Potency [13] was “inactive”. For the same molecule, the Potency [8] was “inactive” and the Potency [15] was “inactive”.
With Oc1cc(O)c2c(c1)O[C@H](c1ccc(O)c(O)c1)[C@H](O)C2 the Potency [1] was “inactive”, the Potency [2] was “inactive” and the Potency [10] was “inactive”. For the same molecule, the Potency [3] was “inactive”, the Potency [9] was “inactive” and the Potency [4] was “inactive”. For the same molecule, the Potency [5] was “inactive”, the Potency [6] was “inactive” and the Potency [14] was “inactive”. For the same molecule, the Potency [7] was “inactive”, the Potency [12] was “inactive” and the Potency [13] was “inactive”. The Potency [8] was “inactive”.
With C[C@]12CCC(=O)C=C1[C@@H]1C[C@@H]1[C@H]1[C@@H]3[C@@H]4C[C@@H]4[C@@]4(CCC(=O)O4)[C@@]3(C)CC[C@@H]12 the Potency [1] was “inactive”, the Potency [2] was “inactive” and the Potency [9] was “inactive”. The Potency [4] was “inactive”, the Potency [5] was “inactive” and the Potency [6] was “inactive”. For the same molecule, the Potency [11] was “inactive”, the Potency [7] was “inactive” and the Potency [8] was 24.6 µM (active). For the same molecule, the Potency [15] was “inactive”.
In the case of Oc1c(I)cc(Cl)c2cccnc12, the Potency [2] is reported as 18.8 µM (active), the Potency [10] is reported as 21.1 µM (active) and the Potency [6] is reported as 21.1 µM (active). For the same molecule, the Potency [11] was 27.3 µM (active) and the Potency [8] was 21.9 µM (active).
With Oc1ccc(Cl)c2cccnc12 the Potency [2] was “inactive”, the Potency [5] was “inactive” and the Potency [11] was 8.64 µM (active). For the same molecule, the Potency [7] was 21.1 µM (active) and the Potency [12] was 5.5 µM (active).
With C#C[C@]1(O)CC[C@H]2[C@@H]3CCc4cc(OC5CCCC5)ccc4[C@H]3CC[C@@]21C the Potency [1] was “inactive”, the Potency [4] was “inactive” and the Potency [11] was 17.2 µM (active). For the same molecule, the Potency [8] was 19.5 µM (active).
In the case of CCCCCCCCCCCCCCCC[N+](C)(C)CC, the Potency [16] is reported as 13.3 µM (active), the Potency [2] is reported as 18.8 µM (active) and the Potency [10] is reported as 1.06 µM (active). The Potency [3] was 2.66 µM (active), the Potency [9] was 13.8 µM (active) and the Potency [6] was 13.3 µM (active). The Potency [11] was 12.2 µM (active), the Potency [12] was 2.76 µM (active) and the Potency [13] was 0.473 µM (active). The Potency [8] was 0.692 µM (active).
With Nc1ccc(C(=O)Nc2ccccc2N)cc1 the Potency [16] was 16.8 µM (active), the Potency [2] was 13.3 µM (active) and the Potency [3] was 3.76 µM (active). The Potency [9] was 17.4 µM (active), the Potency [4] was 3.76 µM (active) and the Potency [7] was 6.68 µM (active). For the same molecule, the Potency [13] was 16.8 µM (active) and the Potency [8] was 6.17 µM (active).
With NC(=NCCCCCCN=C(N)/N=C(\N)Nc1ccc(Cl)cc1)/N=C(\N)Nc1ccc(Cl)cc1 the Potency [16] was 21.1 µM (active), the Potency [10] was 21.1 µM (active) and the Potency [6] was 26.6 µM (active). For the same molecule, the Potency [12] was 9.78 µM (active) and the Potency [15] was 26.6 µM (active).
With C=C(CC)C(=O)c1ccc(OCC(=O)O)c(Cl)c1Cl the Potency [2] was “inactive”, the Potency [3] was 18.8 µM (active) and the Potency [4] was 21.1 µM (active). The Potency [11] was 17.2 µM (active), the Potency [13] was “inactive” and the Potency [8] was “inactive”.

Source: PubChem BioAssay (NCATS)
